Most compounds without a hit are left out; they make up all but 10% or so of the library.
Six1-Eya2 inh: inhibitors of human Six1/Eya2 interaction. AlphaScreen GST-Six1/His-Eya2 binding, biochemical; stronger effect = lower value. activity change, % (test concentration not listed). actives 0.56% (n = 360,000). AID 651725; in the data active = activity change below about -65%; inconclusive = mostly about -30% to -63%; also: % is scaled to controls: 0 for no effect and ±100 for the full control effect
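GST-Six1 + His-Eya2 (5X stock: 250/500 nM); Tris pH 8.0, 300 mM NaCl, 0.05% BSA, 0.02% Tween 20; GSH donor/Ni acceptor beads; 1 h 37 °C dark; AlphaScreen readout.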
HP1b binding inh: blocks HP1-beta chromodomain binding to methylated histone tails. P83916. AlphaScreen HP1-beta / biotin-H3K9me3 peptide binding. Potency, µM (highest dose often 114 µM), without a hit: at the top dose activity change, negative = inhibition, most hits filed as inhibitors. actives 0.56% (n = 390,000); also: potency is read from the fitted curve at half-maximal effect; nearly all actives have a fitted effect of over 70% in size
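Compound inhibition of the preformed complex between 50 nM HP1-beta and 50 nM biotinylated H3K9me3 peptide was read by AlphaScreen. Buffer was PBS pH 7.4 with 0.01% Tween-20. Incubations ran 30 min at room temperature, with 10 ug/mL donor/acceptor beads.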
JMJD2A Tudor inh: JMJD2A Tudor domain (human) inhibition; O75164; Potency, µM (titrated, usually from 114 µM), inactives show at the highest dose activity change, negative = inhibition, most hits filed as inhibitors; actives 4.4% (n = 390,000); AlphaScreen JMJD2A-Tudor / H3K4me3 peptide binding; also: potency is read from the fitted curve at half-maximal effect; % is scaled to controls: 0 for no effect and ±100 for the full control effect; nearly all actives have a fitted effect of over 50% in size
BAZ2B block: blocks human BAZ2B. Q9UIF8. AlphaScreen BAZ2B-H3K14Ac peptide displacement. actives 4.4% (n = 360,000). AID 504333. Potency, µM (top dose mostly 114 µM), for the others: at the top dose activity change, negative = inhibition, usual class: inhibitors; also: potency is read from the fitted curve at half-maximal effect; % is scaled to controls: 0 for no effect and ±100 for the full control effect; nearly all actives have a fitted effect of over 60% in size
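AlphaScreen displacement: compounds (up to 110uM) incubated 30 min at room temperature with a preformed 50 nM BAZ2B/50 nM biotinylated H3K14Ac peptide complex in PBS pH 7.4 with Tween-20. Donor and acceptor beads at 10 ug/mL final added, 20 min light-protected before reading.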
G9a inh: blocks human histone lysine methyltransferase G9a; G9a H3K9 monomethylation, AlphaScreen, 2 h; Potency, µM (titrated, usually from 102 µM), for the others: at the top dose activity, negative = inhibition, usual class: inhibitors; actives 8.8% (n = 350,000); also: potency is read from the fitted curve at half-maximal effect; % is scaled to controls: 0 for no effect and ±100 for the full control effect; nearly all actives have a fitted effect of over 75% in size
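G9a (20 nM) preincubated 15 min RT with compounds, then 500 nM biotinylated H3K9 peptide and 20 uM SAM added; 2 h RT reaction. Monomethyl-H3K9 product detected by AlphaScreen with anti-H3K9me1 antibody, streptavidin donor and anti-rabbit IgG acceptor beads.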
CtBP-E1A inh: CtBP/E1A binding inhibition | AID 651724 | activity change, % (concentration not given with the values) | actives 0.49% (n = 340,000) | AlphaScreen GST-E1A/His-CtBP binding, 1536-well; stronger effect = lower value; in the data active = activity change below about -65%; inconclusive = mostly about -30% to -63%; also: % is scaled to controls: 0 for no effect and ±100 for the full control effect
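GST-E1A and His-tagged CtBP (125 nM each as 5X stock) were preincubated with pin-transferred compound for 2 h at 37 °C in the dark, then glutathione donor and nickel acceptor beads were added for 1 h before AlphaScreen reading.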
* marks the source's active call; other numbers are inactive results; ? = inconclusive; . = no result given; [ ] = another dose, or the depositor's remark. Unless noted, calls follow the shape of the dose curve; as a rule, active = well fitted inhibition curve with a large enough effect; inconclusive = small, poorly fitted or top-dose-only effect; inactive = no such curve, though single readings can be large or run the other way.

SMILES	Six1-Eya2 inh	HP1b binding inh	JMJD2A Tudor inh	BAZ2B block	G9a inh	CtBP-E1A inh
CC(C)CCn1c(SCC(=O)Nc2ccccc2C(F)(F)F)nc2nccnc2c1=O	4	12%	-27%	79µM*	6.3µM*	-1
CC(C)COc1ccc(C(=O)N(CC(=O)Nc2ccccc2C(F)(F)F)Cc2ccco2)cc1	-4	-6%	-25%	-10%	-10%[2.33 µM]	-6
CC(C)Cc1nnc(NC(=O)c2cccc(S(=O)(=O)N3CCN(C)CC3)c2)s1	0	25%	-4%	11%	40µM*	9
Cc1cc(C)c2nc(C(F)(F)F)c(C#N)c(N)c2c1	7	26%	-5%	10%	16%	4
O=C(c1cc2ccccc2o1)N1CCN(S(=O)(=O)c2cccs2)CC1	-3	26%	0%	13%	16µM*	0
CC(C)CNC(=O)/C=C/c1cccs1	1	20%	1%	10%	17%[59 µM]	4
Cc1ccc(S(=O)(=O)N2C[C@@H](C)[C@]3(C2)[C@H](O)[C@H](OC(=O)NC2CCCC2)C[C@H]2C(=O)N(c4ccccc4)C(=O)[C@H]23)cc1	-3	.	.	.	.	4
C#Cc1cccc(Nc2ncnc3cc(OC)c(OC)cc23)c1	.	.	.	.	8%[59 µM]	.
C[n+]1ccccc1/C=C/c1c(F)cccc1F	4	15%	?	8.9µM*	25µM*	1
CCOC(=O)c1[nH]c2ccc(OC)cc2c1NC(=O)c1ccc(OC)c(OC)c1	-12	27%	-5%	-8%	50µM*	2
O=C1C=C(c2ccc3c(c2)OCO3)C[C@@H](c2ccc3c(c2)OCO3)C1	0	22%	-20%	-11%	6%[0.501 µM]	-6
COc1cccc(Cn2cnc3c2c(=O)n(C)c(=O)n3C)c1	.	59%	-7%	-2%	28%[59 µM]	.
CC1CCN(C(=O)Cn2nnc(-c3ccc(N)cc3)n2)CC1	-4	-2%	-10%	-4%	6%	-11
CC(=O)c1ccc(S(=O)(=O)N(C)CC(=O)Nc2ccc(C)cc2)cc1	2	33%	6%	-4%	20%[59 µM]	7
O=C(Oc1ccc(C(=S)N2CCOCC2)cc1Br)c1ccccc1F	?	?	-30%	-33%	10µM*	7
CC(C)Oc1ccc(C(CCNCc2ccc(O)cc2)c2ccccc2)cc1 (stereo not drawn)	-2	16%	-28%	-21%	-6%	-1
CCC(Sc1nnc(-c2ccc(F)cc2)c(-c2ccc(F)cc2)n1)C(=O)NC1CCCC1 (stereo not drawn)	.	19%	-23%	-2%	3%[59 µM]	.
CC(=O)N=c1sc(S(N)(=O)=O)nn1C	6	34%	-7%	-17%	13µM*	3
Cc1ccc(S(=O)(=O)NC(=O)c2ccc(Br)o2)c(C)c1	4	40%	-10%	1%	-6%	0
O=c1c(C(c2ccccc2)c2c(O)nc3n(c2=O)CCCS3)c(O)nc2n1CCCS2	7	45%	-7%	?	13%[0.501 µM]	2
CC(=O)NC1(C)CCC2CC1C(C)=NC2(C)C (stereo not drawn)	1	.	.	.	.	13
CCN(CC)C(=O)c1c(Cl)nc(C)c([N+](=O)[O-])c1C	9	49%	6%	8%	-10%	?
CCOC(=O)C1=C(CSc2nc(-c3ccccc3)ccc2C#N)OC(N)=C(C#N)C1c1ccccc1 (stereo not drawn)	-13	39%	-12%	-2%	?	-2
CN1CCN(S(=O)(=O)c2cccc(C(=O)Nc3nccs3)c2)CC1	-8	19%	?	-8%	-7%	-20
COc1cc([N+](=O)[O-])cc(/C=N/NC(=O)c2cncc(Br)c2)c1O	-93*	14%	20µM*	10µM*	.	-90*
SMILES	Six1-Eya2 inh	HP1b binding inh	JMJD2A Tudor inh	BAZ2B block	G9a inh	CtBP-E1A inh
Cc1cccc(OCC(=O)N/N=C/c2cccn2C)c1	-13	-4%	?	-38%	?	.
Cc1cccc(N2CC(C(=O)Nc3nnc(SCC(=O)N4CCOCC4)s3)CC2=O)c1 (stereo not drawn)	-5	22%	-27%	-25%	45µM*	-20
CCCCn1c(N)c(N(Cc2ccccc2OC)C(=O)CN2C(=O)NC(C)(c3ccccc3)C2=O)c(=O)[nH]c1=O (stereo not drawn)	4	7%	-17%	0%	5.6µM*	-4
Cc1onc(-c2c(Cl)cccc2Cl)c1C(=O)N1CCOCC1	6	21%	-8%	79µM*	-1%	-2
Fc1cccc(Cl)c1C1Nc2cccc3cccc(c23)N1	-4	-16%	?	32µM*	.	.
O=c1c(-c2ccccc2)nc2cnc(N3CCOCC3)nc2n1Cc1ccc(F)cc1	.	.	.	.	13%[0.501 µM]	.
CC(C)CC1(C)NC(=O)N(CC(=O)Nc2cccc(S(=O)(=O)N(C)c3ccccc3)c2)C1=O (stereo not drawn)	1	20%	-24%	-14%	-30%	-5
CCC(=O)N1CCc2cc(S(=O)(=O)NCCC(=O)NCc3ccc(C)cc3)ccc21	.	21%	-11%	.	8%[59 µM]	.
CCCSc1oc(-c2ccco2)nc1S(=O)(=O)c1ccc(Br)cc1	.	21%	2%	-18%	-47%[59 µM]	.
Cc1cc(C)cc(NC(=S)NCc2ccc3[nH]c4c(c3c2)CCCC4)c1	-27	?	50µM*	32µM*	?	-8
OC(COCc1ccccc1F)CN1CCCCC1 (stereo not drawn)	-12	18%	-6%	.	.	-4
COc1ccc(/C=C2\SC(=S)N(CCCC(=O)N3CCCCC3CCO)C2=O)cc1 (stereo not drawn)	-13	-24%	35µM*	7.9µM*	-4%[0.0925 µM]	?
Cc1ccccc1-c1n[nH]c(=S)n1/N=C/c1c(C)nn(-c2ccccc2)c1C	3	25%	?	-5%	1µM*	-1
COC(C(=O)N/N=C(\C)CC(=O)Nc1ccc(Cl)cc1C)c1ccccc1 (stereo not drawn)	-5	33%	-13%	-3%	-14%	-13
COCCn1c(=O)c(-c2ccc(Cl)cc2)nc2cnc(Oc3ccccc3)nc21	.	.	.	.	3%[12.7 µM]	.
Cc1cccc(/N=C/c2c(O)cc(C)oc2=O)n1	-3	6%	?	-14%	13µM*	-1
COc1cccc(NC(=S)N(CCCN2CCCC2)Cc2cccn2Cc2ccc(Cl)cc2)c1	-22	?	45µM*	-38%	40µM*	-20
COc1cc(CN2CCN(C(O)(c3ccccc3)c3ccccc3)CC2)cc(OC)c1OC	-4	-13%	25µM*	?	.	6
Cc1cc(N=Nc2c(O)c3ccccc3[nH]c2=O)ccc1N=Nc1ccc(C(=O)N(C)C)cc1	-9	13%	?	?	79µM*	.
O=C1Cc2cc(S(=O)(=O)N3CCN(c4ccc(Br)cc4)CC3)ccc2N1	.	.	141µM*	.	.	.
